Data from PubChem BioAssay.
Active and inactive are the calls of the source.

Experiments:
[1] = system: PRMT1 (protein arginine N-methyltransferase 1); assay: PRMT1 binders on small-molecule microarrays, primary screen, biochemical, small-molecule microarray, 635 nm fluorescence (AID 1088); conditions: small-molecule microarray binding, higher = more signal;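 note: binding of Prmt1 protein to compounds spotted on small-molecule microarray slides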
[2] = yeast growth modulation, basal conditions, primary screen, YJM789 clinical isolate, OD600, 24 h (AID 1089);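 note: growth of clinical yeast isolate S. cerevisiae YJM 789 seeded 1000 cells per well; test concentration not given here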; conditions: S. cerevisiae YJM789 growth, higher = more signal, called active from +8 up or from −8 down
[3] = fission yeast growth modulation, primary screen, strain 972, OD600, 24 h, no modulator (AID 1090);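 note: basal condition with compound alone and no growth modifier present; test concentration not given here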; conditions: S. pombe 972 growth, higher = more signal, called active from +8 up or from −8 down
[4] = S. cerevisiae growth modulation with rapamycin, primary screen, strain BY4716, OD600, 96 h (AID 1091); conditions: higher = more signal, called active from +8 up or from −8 down; note: test concentration not given here
[5] = biological target: Torsin-1A-interacting protein 2 (Homo sapiens) (UniProt Q8NFQ8); assay: LULL1 binders on small-molecule microarray, primary screen, cell lysate, human LULL1 lysate, 635/667 nm fluorescence (AID 1092); conditions: hLULL1 lysate binding, 635 nm fluorescence, higher = more signal;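 note: probe is lysate of COS7 cells overexpressing human LULL1; score merges per-feature 667 nm fluorescence with signal-to-noise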
Sequence of Torsin-1A-interacting protein 2 (Homo sapiens) (Q8NFQ8 whole entry, looked up): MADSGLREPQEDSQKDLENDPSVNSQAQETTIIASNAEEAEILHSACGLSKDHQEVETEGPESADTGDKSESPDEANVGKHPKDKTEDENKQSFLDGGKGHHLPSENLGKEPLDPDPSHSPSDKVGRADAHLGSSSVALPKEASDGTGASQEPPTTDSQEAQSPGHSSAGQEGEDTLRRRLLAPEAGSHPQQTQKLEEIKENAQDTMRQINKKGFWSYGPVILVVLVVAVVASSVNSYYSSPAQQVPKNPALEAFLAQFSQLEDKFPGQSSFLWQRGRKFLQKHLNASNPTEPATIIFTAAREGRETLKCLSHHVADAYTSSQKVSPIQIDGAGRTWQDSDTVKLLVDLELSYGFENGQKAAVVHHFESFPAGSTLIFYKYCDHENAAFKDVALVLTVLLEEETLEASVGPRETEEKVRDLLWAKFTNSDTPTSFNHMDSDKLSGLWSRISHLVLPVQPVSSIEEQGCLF

[6] = E. coli growth modulation, two-sided OD650, primary screen, E. coli filamentation project, strain DRC41, 24 h (AID 1093); conditions: OD650, 24 h, higher = more signal, called active from +8 up or from −8 down;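 note: MC1000 strain lacking acrAB efflux and sulA so SOS filamentation is blocked; test concentration not given here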
[7] = small-molecule microarray binders of probe aLefty2, primary screen, biochemical, biotinylated probe, 635/667 nm fluorescence (AID 1094); conditions: higher = more signal;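 note: score merges spot fluorescence near 667 nm with spot signal-to-noise ratio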
[8] = system: Noggin (protein binding on small-molecule microarray); assay: Noggin binders on small-molecule microarray, primary screen, biochemical, 635/667 nm fluorescence (AID 1095); conditions: 635 nm fluorescence, higher = more signal;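 note: score merges 667 nm feature fluorescence with signal to noise over triplicate slides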
[9] = biological target: Neurogenic locus notch homolog protein 3 (Homo sapiens) (UniProt Q9UM47); assay: NOTCH3 binders on small-molecule microarray, primary screen, biochemical, 635/667 nm fluorescence (AID 1096); conditions: NOTCH3 binding, 635 nm fluorescence, higher = more signal
Sequence of Neurogenic locus notch homolog protein 3 (Homo sapiens) (Q9UM47 whole entry, looked up): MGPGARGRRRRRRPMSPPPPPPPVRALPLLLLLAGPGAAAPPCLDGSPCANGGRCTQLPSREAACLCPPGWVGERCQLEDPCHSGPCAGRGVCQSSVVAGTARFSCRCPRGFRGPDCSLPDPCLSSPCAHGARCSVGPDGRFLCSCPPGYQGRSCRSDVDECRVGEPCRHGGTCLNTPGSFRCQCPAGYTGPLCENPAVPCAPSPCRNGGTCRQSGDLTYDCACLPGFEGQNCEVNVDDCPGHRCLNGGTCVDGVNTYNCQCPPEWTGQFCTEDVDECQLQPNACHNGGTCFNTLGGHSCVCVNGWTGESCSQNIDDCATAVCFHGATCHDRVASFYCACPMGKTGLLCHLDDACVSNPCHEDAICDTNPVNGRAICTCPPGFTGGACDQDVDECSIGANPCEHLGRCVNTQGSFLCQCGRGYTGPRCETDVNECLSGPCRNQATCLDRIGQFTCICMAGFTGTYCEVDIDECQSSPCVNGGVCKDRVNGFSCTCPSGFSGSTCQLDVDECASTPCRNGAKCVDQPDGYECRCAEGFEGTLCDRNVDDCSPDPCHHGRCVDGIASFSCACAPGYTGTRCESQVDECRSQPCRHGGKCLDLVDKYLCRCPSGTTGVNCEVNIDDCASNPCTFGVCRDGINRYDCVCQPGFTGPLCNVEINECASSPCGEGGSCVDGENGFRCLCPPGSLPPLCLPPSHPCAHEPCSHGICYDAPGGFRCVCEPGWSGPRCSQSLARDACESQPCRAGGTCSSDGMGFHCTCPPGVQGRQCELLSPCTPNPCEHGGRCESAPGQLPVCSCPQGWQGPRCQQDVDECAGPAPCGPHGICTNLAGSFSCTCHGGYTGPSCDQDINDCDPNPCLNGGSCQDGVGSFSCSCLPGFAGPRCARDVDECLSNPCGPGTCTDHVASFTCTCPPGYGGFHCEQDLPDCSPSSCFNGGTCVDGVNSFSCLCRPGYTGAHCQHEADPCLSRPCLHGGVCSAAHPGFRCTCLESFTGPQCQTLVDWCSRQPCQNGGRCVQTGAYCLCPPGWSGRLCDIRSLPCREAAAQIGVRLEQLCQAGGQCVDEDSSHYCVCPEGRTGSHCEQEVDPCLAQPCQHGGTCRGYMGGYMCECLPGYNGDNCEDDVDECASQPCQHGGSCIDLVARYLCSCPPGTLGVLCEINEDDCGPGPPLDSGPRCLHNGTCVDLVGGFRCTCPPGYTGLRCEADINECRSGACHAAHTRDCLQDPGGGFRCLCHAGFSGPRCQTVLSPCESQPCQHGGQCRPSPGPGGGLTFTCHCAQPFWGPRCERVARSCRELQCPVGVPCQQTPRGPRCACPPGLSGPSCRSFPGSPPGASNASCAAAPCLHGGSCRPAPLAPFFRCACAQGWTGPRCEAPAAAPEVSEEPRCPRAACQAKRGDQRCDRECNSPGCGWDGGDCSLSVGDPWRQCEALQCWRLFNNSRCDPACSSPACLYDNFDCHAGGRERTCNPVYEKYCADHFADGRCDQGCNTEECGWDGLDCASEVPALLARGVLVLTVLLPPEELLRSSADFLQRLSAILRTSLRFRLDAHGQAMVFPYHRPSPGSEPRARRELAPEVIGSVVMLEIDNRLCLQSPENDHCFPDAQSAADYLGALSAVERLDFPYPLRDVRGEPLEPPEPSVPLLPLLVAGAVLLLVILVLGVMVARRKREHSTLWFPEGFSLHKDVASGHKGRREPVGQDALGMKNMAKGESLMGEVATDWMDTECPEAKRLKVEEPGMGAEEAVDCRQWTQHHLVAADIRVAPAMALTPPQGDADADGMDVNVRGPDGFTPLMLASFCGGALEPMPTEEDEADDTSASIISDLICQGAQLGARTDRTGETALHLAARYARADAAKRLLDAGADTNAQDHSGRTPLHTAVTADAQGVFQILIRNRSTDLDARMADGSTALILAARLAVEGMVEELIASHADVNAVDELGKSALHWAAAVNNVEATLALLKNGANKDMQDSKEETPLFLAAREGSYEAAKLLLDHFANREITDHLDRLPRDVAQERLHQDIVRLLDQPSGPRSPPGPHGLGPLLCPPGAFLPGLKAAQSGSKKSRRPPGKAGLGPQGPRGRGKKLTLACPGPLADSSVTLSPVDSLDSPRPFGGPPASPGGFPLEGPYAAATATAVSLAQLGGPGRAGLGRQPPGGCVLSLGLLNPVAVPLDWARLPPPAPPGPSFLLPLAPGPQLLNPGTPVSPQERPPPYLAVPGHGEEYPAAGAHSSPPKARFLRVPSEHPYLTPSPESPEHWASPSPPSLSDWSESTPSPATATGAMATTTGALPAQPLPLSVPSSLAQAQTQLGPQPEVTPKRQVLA

[10] = small-molecule microarray binders of probe aEGFR, primary screen, biochemical, biotinylated probe, 635/667 nm fluorescence (AID 1097); conditions: higher = more signal;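 note: probe is a biotinylated anti-EGFR antibody binding compounds printed on slides; score combines fluorescence near 667 nm and signal to noise of each spot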
[11] = system: Plasmodium falciparum Sir2 (PF13_0152, Sir2A); assay: pfSir2 binders on small-molecule microarrays, primary screen, biochemical, small-molecule microarray, 635 nm fluorescence (AID 1098); conditions: small-molecule microarray binding, fluorescence 635 nm; higher = more signal;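 note: score merges spot fluorescence intensity with its signal-to-noise ratio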
[12] = small-molecule microarray binders of probe aDKK1, primary screen, biochemical, biotinylated probe, 635/667 nm fluorescence (AID 1099); conditions: higher = more signal;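 note: score merges 667nm spot fluorescence with signal to noise across triplicate slides; reference of the scale not given here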
[13] = small-molecule microarray binders of probe aCHRDL2, primary screen, biochemical, biotinylated probe, 635/667 nm fluorescence (AID 1100); conditions: higher = more signal
[14] = splicing luciferase reporter signal modulators, primary screen, spliceosome inhibition project, cell-based, HEK293, splice +/- reporter (AID 1101); conditions: luminescence, 24 h, higher = more signal, called active from +8 up or from −8 down;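 note: HEK293 cells carrying a splicing-competent luciferase reporter gene; test concentration not given here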
[15] = biological target: Fibroblast growth factor 10 (Homo sapiens) (UniProt O15520); assay: FGF10 binders on small-molecule microarrays, primary screen, biochemical, small-molecule microarray, 635 nm fluorescence (AID 1102); conditions: FGF10 binding, fluorescence 635 nm, higher = more signal
Sequence of Fibroblast growth factor 10 (Homo sapiens) (O15520 whole entry, looked up): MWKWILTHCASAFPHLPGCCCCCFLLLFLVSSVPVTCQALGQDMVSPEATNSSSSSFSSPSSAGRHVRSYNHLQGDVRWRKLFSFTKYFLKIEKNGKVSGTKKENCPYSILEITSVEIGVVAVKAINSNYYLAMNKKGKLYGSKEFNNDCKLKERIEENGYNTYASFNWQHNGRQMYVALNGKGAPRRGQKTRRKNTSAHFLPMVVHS

[16] = system: glycogen synthase kinase-3 (GSK3A per assay name; protocol says GSK3B); assay: GSK3 binders on small-molecule microarrays, primary screen, biochemical, small-molecule microarray, 635 nm fluorescence, GSK3A (AID 1103); conditions: small-molecule microarray binding, fluorescence 635 nm; higher = more signal; note: the record names both GSK3A and GSK3B
[17] = biological target: Epidermal growth factor receptor (Homo sapiens) (UniProt P00533); assay: EGFR binders on small-molecule microarrays, primary screen, biochemical, small-molecule microarray, 635 nm fluorescence (AID 1104); conditions: EGFR binding, higher = more signal;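 note: score merges 667 nm emission intensity with spot signal to noise over triplicate slides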
Sequence of Epidermal growth factor receptor (Homo sapiens) (P00533 whole entry, looked up): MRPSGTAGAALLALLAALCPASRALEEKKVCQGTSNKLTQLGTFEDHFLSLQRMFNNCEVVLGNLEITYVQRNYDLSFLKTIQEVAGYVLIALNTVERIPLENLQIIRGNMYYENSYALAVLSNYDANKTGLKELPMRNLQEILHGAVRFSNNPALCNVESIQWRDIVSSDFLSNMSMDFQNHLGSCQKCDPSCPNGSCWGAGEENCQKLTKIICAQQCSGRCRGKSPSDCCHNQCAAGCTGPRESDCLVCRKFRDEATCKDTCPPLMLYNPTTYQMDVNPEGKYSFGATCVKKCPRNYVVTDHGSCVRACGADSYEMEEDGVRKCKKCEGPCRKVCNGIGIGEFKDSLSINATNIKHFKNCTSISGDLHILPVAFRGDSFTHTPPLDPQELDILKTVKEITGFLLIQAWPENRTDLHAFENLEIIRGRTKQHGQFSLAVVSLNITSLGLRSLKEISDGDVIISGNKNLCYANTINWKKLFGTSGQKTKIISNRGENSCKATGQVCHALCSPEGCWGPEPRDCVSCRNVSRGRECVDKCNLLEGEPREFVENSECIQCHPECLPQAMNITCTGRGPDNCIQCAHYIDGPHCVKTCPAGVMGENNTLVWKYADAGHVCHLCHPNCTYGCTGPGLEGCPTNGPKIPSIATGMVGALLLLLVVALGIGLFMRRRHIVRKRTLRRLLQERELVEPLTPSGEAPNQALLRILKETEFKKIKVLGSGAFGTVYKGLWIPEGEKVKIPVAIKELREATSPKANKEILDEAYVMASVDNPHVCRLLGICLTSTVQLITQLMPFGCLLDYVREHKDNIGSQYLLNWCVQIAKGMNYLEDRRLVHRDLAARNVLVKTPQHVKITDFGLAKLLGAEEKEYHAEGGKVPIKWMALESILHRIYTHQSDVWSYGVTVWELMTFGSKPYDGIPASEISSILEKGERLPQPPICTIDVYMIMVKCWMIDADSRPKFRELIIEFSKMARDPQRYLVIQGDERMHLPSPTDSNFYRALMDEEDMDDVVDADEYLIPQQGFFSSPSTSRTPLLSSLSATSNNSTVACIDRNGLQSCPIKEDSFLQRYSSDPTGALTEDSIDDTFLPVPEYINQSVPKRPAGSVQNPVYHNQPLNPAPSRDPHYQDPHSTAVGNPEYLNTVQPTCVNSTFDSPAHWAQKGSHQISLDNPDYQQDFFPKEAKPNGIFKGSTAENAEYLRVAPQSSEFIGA

[18] = biological target: Follistatin-related protein 3 (Homo sapiens) (UniProt O95633); assay: FSTL3 binders on small-molecule microarrays, primary screen, biochemical, small-molecule microarray, 635 nm fluorescence (AID 1105); conditions: FSTL3 binding, higher = more signal;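 note: score merges emission near 667 nm and signal to noise per printed spot across three slides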
Sequence of Follistatin-related protein 3 (Homo sapiens) (O95633 whole entry, looked up): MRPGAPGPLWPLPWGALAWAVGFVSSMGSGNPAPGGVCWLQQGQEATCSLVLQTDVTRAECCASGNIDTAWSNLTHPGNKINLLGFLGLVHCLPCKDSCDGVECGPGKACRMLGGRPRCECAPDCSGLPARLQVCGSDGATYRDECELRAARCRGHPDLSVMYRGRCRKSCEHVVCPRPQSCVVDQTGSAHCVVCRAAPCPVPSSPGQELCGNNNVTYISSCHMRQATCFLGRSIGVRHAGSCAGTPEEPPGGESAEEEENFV

[19] = biological target: Dickkopf-related protein 1 (Homo sapiens) (UniProt O94907); assay: DKK1 binders on small-molecule microarrays, primary screen, biochemical, small-molecule microarray, 635 nm fluorescence scan (AID 1106); conditions: DKK1 binding, higher = more signal;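 note: score merges emission near 667 nm with signal to noise over three replicate slides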
Sequence of Dickkopf-related protein 1 (Homo sapiens) (O94907 whole entry, looked up): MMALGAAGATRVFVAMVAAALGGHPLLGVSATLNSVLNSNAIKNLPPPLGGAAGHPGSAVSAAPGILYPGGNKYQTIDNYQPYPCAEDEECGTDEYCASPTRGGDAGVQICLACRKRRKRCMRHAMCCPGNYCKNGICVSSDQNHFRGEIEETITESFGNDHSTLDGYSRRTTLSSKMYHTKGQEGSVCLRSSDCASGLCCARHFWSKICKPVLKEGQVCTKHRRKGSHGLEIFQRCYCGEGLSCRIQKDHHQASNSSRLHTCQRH

[20] = system: Inhibin beta A chain (activin A); assay: INHBA (activin A) binders on microarrays, primary screen, biochemical, small-molecule microarray, 635 nm fluorescence scan (AID 1107); conditions: small-molecule microarray binding, higher = more signal;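 note: mouse activin A protein probed at 4.33 µg/mL on printed slides; score merges bound-protein fluorescence near 667 nm with spot signal-to-noise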

SMILES: O=C1C2C=CC(C(O)c3cccc(O)c3)N(Nc3ccc([N+](=O)[O-])cc3)C2C(=O)N1c1ccccc1 (stereo not given)
- composite z-score [1]: 0.622
- z-score [2]: 0.706 (inactive)
- z-score [3]: 0.667 (inactive)
- z-score [4]: 1.3 (inactive)
- composite z-score [5]: 1.87
- z-score [6]: 0.404 (inactive)
- composite z-score [7]: -0.021
- composite z-score [8]: 0.196
- composite z-score [9]: 0.715
- composite z-score [10]: -0.0041
- composite z-score [11]: 0.367
- composite z-score [12]: 0.158
- composite z-score [13]: 0.451
- z-score [14]: 0.663 (inactive)
- composite z-score [15]: 1.07
- composite z-score [16]: 0.672
- composite z-score [17]: 0.254
- composite z-score [18]: 0.444
- composite z-score [19]: 0.239
- composite z-score [20]: 0.199

SMILES: COc1ccc(C(=O)Nc2ccc(CN3C(=O)[C@]4(O[C@H](CC(=O)N5Cc6ccccc6C[C@H]5CO)[C@@H]([Si](C)(C)c5ccc(OC)cc5)[C@@H]4C)c4ccccc43)cc2)cc1
- composite z-score [1]: 1.56
- z-score [2]: 0.186 (inactive)
- z-score [3]: 1.04 (inactive)
- z-score [4]: 3.94 (inactive)
- composite z-score [5]: 1.77
- z-score [6]: 0.315 (inactive)
- composite z-score [7]: -0.145
- composite z-score [8]: 1.34
- composite z-score [9]: 1.13
- composite z-score [10]: -0.096
- composite z-score [11]: 1.57
- composite z-score [12]: -0.196
- composite z-score [13]: -0.165
- z-score [14]: -1.18 (inactive)
- composite z-score [15]: 1.06
- composite z-score [16]: 0.837
- composite z-score [17]: 0.749
- composite z-score [18]: 0.833
- composite z-score [19]: 0.786
- composite z-score [20]: 0.518

SMILES: COC(=O)C/C=C/C[C@]1(O)C(=O)N(C)c2ccccc21
- composite z-score [1]: 0.756
- z-score [2]: -1.73 (inactive)
- z-score [3]: -1.35 (inactive)
- z-score [4]: -1.02 (inactive)
- composite z-score [5]: 0.423
- z-score [6]: 1.48 (inactive)
- composite z-score [7]: -0.186
- composite z-score [8]: 0.739
- composite z-score [9]: 0.434
- composite z-score [10]: -0.0805
- composite z-score [11]: -0.262
- composite z-score [12]: -0.299
- composite z-score [13]: -0.802
- z-score [14]: -1.38 (inactive)
- composite z-score [15]: 0.791
- composite z-score [16]: 0.605
- composite z-score [17]: 0.784
- composite z-score [18]: 0.616
- composite z-score [19]: 0.949
- composite z-score [20]: 0.587

SMILES: CC(C)=C1C(=O)C(c2ccccc2)=C2CN3C(=O)N(CCc4ccccc4)C(=O)[C@]3(Cc3ccc(C(F)(F)F)cc3)[C@H]21
- composite z-score [1]: -0.555
- z-score [2]: -0.117 (inactive)
- z-score [3]: 1.38 (inactive)
- z-score [4]: 0.812 (inactive)
- composite z-score [5]: 2.45
- z-score [6]: -1.48 (inactive)
- composite z-score [7]: 0.01
- composite z-score [8]: -1.08
- composite z-score [9]: 0.245
- composite z-score [10]: -0.139
- composite z-score [11]: 1.04
- composite z-score [12]: 1.18
- composite z-score [13]: 1.3
- z-score [14]: 0.0205 (inactive)
- composite z-score [15]: -0.649
- composite z-score [16]: -0.0628
- composite z-score [17]: -1.22
- composite z-score [18]: 0.13
- composite z-score [19]: -1.7
- composite z-score [20]: 0.877

SMILES: COCC(=C=CC[C@H](O)c1ccc(CO)o1)CCO
- composite z-score [1]: 1.09
- z-score [2]: 0.6 (inactive)
- z-score [3]: 0.0793 (inactive)
- z-score [4]: 0.244 (inactive)
- composite z-score [5]: 0.751
- z-score [6]: -0.349 (inactive)
- composite z-score [7]: -0.0501
- composite z-score [8]: 1.04
- composite z-score [9]: 1.12
- composite z-score [10]: -0.0976
- composite z-score [11]: 1.39
- composite z-score [12]: 0.0057
- composite z-score [13]: -0.336
- z-score [14]: 0.191 (inactive)
- composite z-score [15]: 1.52
- composite z-score [16]: 0.654
- composite z-score [17]: -0.294
- composite z-score [18]: 1.19
- composite z-score [19]: 0.352
- composite z-score [20]: 0.569

SMILES: COc1ccc([Si](C)(C)[C@@H]2[C@@H](CC(=O)N3Cc4ccccc4C[C@H]3CO)O[C@]3(C(=O)N(Cc4ccc(N5C(=O)c6cccc7cccc5c67)cc4)c4ccccc43)[C@H]2C)cc1
- composite z-score [1]: 1.55
- z-score [2]: -0.297 (inactive)
- z-score [3]: 0.389 (inactive)
- z-score [4]: 1.39 (inactive)
- composite z-score [5]: 1.74
- z-score [6]: -0.465 (inactive)
- composite z-score [7]: 0.104
- composite z-score [8]: 1.14
- composite z-score [9]: 1.04
- composite z-score [10]: 0.0717
- composite z-score [11]: 0.68
- composite z-score [12]: -0.0502
- composite z-score [13]: -0.0445
- z-score [14]: 1.54 (inactive)
- composite z-score [15]: 1.31
- composite z-score [16]: 1.27
- composite z-score [17]: 1.2
- composite z-score [18]: 1.24
- composite z-score [19]: 1.12
- composite z-score [20]: 0.772

SMILES: CC1=C2[C@@H](CCc3ccccc3)OB(O)C[C@@H]2[C@@H]2C(=O)N(C)C(=O)[C@@H]2C1
- composite z-score [1]: 0.618
- z-score [2]: -0.229 (inactive)
- z-score [3]: -1.2 (inactive)
- z-score [4]: -1.24 (inactive)
- composite z-score [5]: 0.299
- z-score [6]: -0.253 (inactive)
- composite z-score [7]: -0.197
- composite z-score [8]: 0.446
- composite z-score [9]: 0.279
- composite z-score [10]: -0.0238
- composite z-score [11]: -0.186
- composite z-score [12]: -0.232
- composite z-score [13]: -0.223
- z-score [14]: 0.305 (inactive)
- composite z-score [15]: 0.985
- composite z-score [16]: 0.443
- composite z-score [17]: 0.135
- composite z-score [18]: 0.451
- composite z-score [19]: 0.521
- composite z-score [20]: 0.273

SMILES: COc1ccc([Si](C)(C)[C@@H]2[C@@H](CC(=O)N3CCC[C@H]3CO)O[C@]3(C(=O)N(Cc4cccc(N5C(=O)COc6ccccc65)c4)c4ccccc43)[C@H]2C)cc1
- composite z-score [1]: 1.57
- z-score [2]: -2.24 (inactive)
- z-score [3]: -0.185 (inactive)
- z-score [4]: -0.278 (inactive)
- composite z-score [5]: 1.77
- z-score [6]: 0.222 (inactive)
- composite z-score [7]: -0.0198
- composite z-score [8]: 0.942
- composite z-score [9]: 0.757
- composite z-score [10]: -0.165
- composite z-score [11]: 0.911
- composite z-score [12]: -0.0948
- composite z-score [13]: 0.157
- z-score [14]: -1.06 (inactive)
- composite z-score [15]: 0.723
- composite z-score [16]: 0.746
- composite z-score [17]: 0.447
- composite z-score [18]: 0.579
- composite z-score [19]: 0.173
- composite z-score [20]: 0.615

SMILES: COC(=O)C1=CC(CCCO)=CC(c2cccs2)N(Cc2cccc(OC(F)(F)F)c2)C=C1C(=O)OC (stereo not given)
- composite z-score [1]: 1.57
- z-score [2]: -1.07 (inactive)
- z-score [3]: -1.2 (inactive)
- z-score [4]: -1.45 (inactive)
- composite z-score [5]: 3.28
- z-score [6]: 0.313 (inactive)
- composite z-score [7]: 0.0922
- composite z-score [8]: 0.143
- composite z-score [9]: 1.04
- composite z-score [10]: 0.679
- composite z-score [11]: 0.0898
- composite z-score [12]: 0.524
- composite z-score [13]: 0.574
- z-score [14]: 0.955 (inactive)
- composite z-score [15]: 0.67
- composite z-score [16]: 1.09
- composite z-score [17]: 0.179
- composite z-score [18]: 0.989
- composite z-score [19]: -0.149
- composite z-score [20]: 1.09

SMILES: CCCCC(CC)C(O)C1C=CC2C(=O)N(C)C(=O)C2N1Nc1ccccc1 (stereo not given)
- composite z-score [1]: 1.36
- z-score [2]: 0.307 (inactive)
- z-score [3]: -0.592 (inactive)
- z-score [4]: 0.695 (inactive)
- composite z-score [5]: 2.87
- z-score [6]: -0.931 (inactive)
- composite z-score [7]: -0.121
- composite z-score [8]: 0.123
- composite z-score [9]: 1.03
- composite z-score [10]: -0.154
- composite z-score [11]: 0.579
- composite z-score [12]: 0.559
- composite z-score [13]: 0.0302
- z-score [14]: 1.48 (inactive)
- composite z-score [15]: 0.304
- composite z-score [16]: 0.598
- composite z-score [17]: -0.248
- composite z-score [18]: 0.192
- composite z-score [19]: -0.0617
- composite z-score [20]: 0.864
